The supplement of paper PMC6555819

Tested on: PXR:RXRa (NR concentration 270 nM, RXRa partner concentration 90 nM)
Experiment: PBM binding z-score (relative to random genomic background probes); higher = stronger binding; sequences stand for … in GC…GCGATTGACAGCGTAGAATGAAGG
How it was run: (§1)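 On custom Agilent 4×180K arrays, double-stranded probes with 34-nt variable regions carried direct-repeat seeds, single-nucleotide variants, half-site ablations or random human genomic background. Ligand-free nuclear receptor dimers were applied for 1 h, and binding was read with antibodies against each partner (one per run). Binding z-scores come from regression-normalized fluorescence, with the random background probes as reference.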

Row | Sequence | PBM binding z-score
1 | ACGGACAGGTGAGTGAAGGTAACTCAGCTGGACG | -0.142
2 | CCTACTGTGCCACGAAAGGTCATTGATTCAGTGA | 5.32
3 | ATCGAAAGGCCGAGGTGAGTATAGAGAAAGGGAA | -0.348
4 | ATCGAAAGGTCGAGGTGCGTATAGAGAAAGGGAA | 2.33
5 | ACTATTAGTTGAGACGAGGGGAACCGATAGGTTG | -0.0512
6 | TCTATTAGTTGATTAGGTCAACCGAAACAGCGGA | 2.03
7 | GCTGCTAGGTCAACTGATGGTCAGCTTAAGCTCG | 1.85
8 | GGAGCGAGGGCATTCGAGTTGATAGCATGGCGAT | 3.55
9 | CAAACTAGGTCACGAAAGGTCAAACTCGAATGAC | 7.23
10 | CCTTACGGATCACGAGGTTATAGCACGACGAGCG | 1.02
11 | TCAGACAGGTGAAGATAACTCAGGTACGCAGTCG | 0.46
12 | TAGCCTAGGTCATTGGCCCAGTATAGTACGCATC | 1.71
13 | ACTCGCAGGCCAAGGGTCACTCAAGATTAGTCCG | 3.45
14 | CAAACTAGGTCACGAAAGGTCGAAGTCGAATGAC | 5.95
15 | TCTCGGAGGACACGACGGTCAGAGCTTTCCAGAG | -0.328
16 | CCGAGTAGGTTATGGGGCATTCAAGCAACGGTGA | -0.0285
17 | TTACCAACGTGAAGGTCGTTGATCCCTCTGTAGA | 1.42
18 | TCTATTAGTTGGAGGGCAACCGACGAGTCCGTTT | 1.08

Tested on: PXR homodimer (NR concentration 270 nM)
Experiment: as above
How it was run: as §1

Row | Sequence | PBM binding z-score
19 | CGTACTAGGTCAAGGACAGTGAATCTCCGCACGC | 0.03
20 | AGAATGAGGTTATACGTAGATCAGGGAAGAAAGT | 0.682
21 | CCTTACGGGTCACTGACACGTTATAGCATTTGGA | 0.171
22 | CGAACTATGTCATTGACAGGACAGTGAATAGTAA | 0.452
23 | AGAACGAGGGCAATGAATTGATAGCACGGGTGGC | 0.123
24 | TCTTGTAGATCAAAGGTTAAGGAAGCCGAAGCCT | -0.532
25 | GCTCACGGGTCAAAGGTTATAGCATGAATAGAAT | 0.22
26 | ATCTCTAGGTAACAAGTTCTGTGAAAGAGAGGAC | 0.424
27 | GCTCGGAGGACAAGGTCAGAACTTTGTCCGTAGA | -0.398
28 | CCTTACGGATCACTGACAGGTTATAGCATTTGGA | 0.678
29 | ATACCAAGGTGATCGTGAGGTCGTTGGTACTAAC | 0.856
30 | ATCTCTAGGTAACAAGTTCAGTGACAGAGAGGAC | 1.61
31 | TAGCCTAGGTCATTTAGGGGCCAGTATAGAAAGC | -0.166
32 | CGTCCAAGGTCAATGCTAGTTCAGTGAAAGCATT | 2.79
33 | CCTACTGGGGCAAAAAGGTCATTGATGCCGATAA | 5.54
34 | ACAGACAGGTGAGTGAAGGTAACTAAGCTGGACG | -0.0557

Row | Sequence | PBM binding z-score
35 | CAAACTAGGTCAAGTTCAAAGTCGGTTTGTGCCA | 6.98
36 | CAAACTAGGTCAAGAGGTCATAGTCCGCTTCCCG | 2.28
37 | ACAGACAGTTGATGAAGGTAACTCAGGCTATCAT | 0.258
38 | ATCTCTAGGTAAAGATGGTTCAGTGAATGCAAAT | 0.428
39 | TCTAACAGGCCAGAGGGTCACTCAAGAGGTACGG | -0.0848
40 | TCTGGCAGGCCAGAGGGTCACTCAAGAGGTACGG | -0.371
41 | ACGGACAGGTGAGTGAAGGTAACTCAGCTGGACG | -0.376
42 | CCTACTGTGCCACGAAAGGTCATTGATTCAGTGA | 1.94
43 | ATCGAAAGGCCGAGGTGAGTATAGAGAAAGGGAA | 0.0633
44 | ATCGAAAGGTCGAGGTGCGTATAGAGAAAGGGAA | 0.0206
45 | ACTATTAGTTGAGACGAGGGGAACCGATAGGTTG | 0.29
46 | TCTATTAGTTGATTAGGTCAACCGAAACAGCGGA | 0.923
47 | GCTGCTAGGTCAACTGATGGTCAGCTTAAGCTCG | -0.712
48 | GGAGCGAGGGCATTCGAGTTGATAGCATGGCGAT | 0.905
49 | CAAACTAGGTCACGAAAGGTCAAACTCGAATGAC | 4.8
